Hit rate of the full screen: of about 5,500 compounds, about 2,000 (36%) were called active. Inconclusive results (about 18%) are left out. Cut-off read from the data, not from the text of the source: active = normalized growth mostly below about 0.91 (no sharp cut-off); inconclusive = no clear call, values can overlap the other calls; inactive = mostly above about 0.92. Some of the results follow.
Assay: chemical genetic growth profiling, strain panel (AID 1159580);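 note: tested at 20 µM; growth read once vehicle control cultures reached saturation at 30 °C; 1 = growth at the plate median or of vehicle wells; lower values mean less growth of the strain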
Settings: growth OD

Measured: normalized growth

O=[N+]([O-])/N=C1/NCCN1Cc1ccc(Cl)cc1
inactive: S. cerevisiae deletion strains, locus YAL013W, strain DEP1, stronger effect = lower value 0.994 | S. cerevisiae deletion strains, locus YBR021W, strain FUR4, stronger effect = lower value 0.992 | S. cerevisiae deletion strains, locus YBR229C, strain ROT2, stronger effect = lower value 0.968 | S. cerevisiae deletion strains, locus YCL029C, strain bik1, stronger effect = lower value 0.99 | S. cerevisiae deletion strains, locus YDL035C, strain GPR1, stronger effect = lower value 0.988 | S. cerevisiae deletion strains, locus YDL074C, strain BRE1, stronger effect = lower value 1.05 | S. cerevisiae deletion strains, locus YDL101C, strain DUN1, stronger effect = lower value 0.993 | S. cerevisiae deletion strains, locus YDL134C, strain PPH21, stronger effect = lower value 0.984 | S. cerevisiae deletion strains, locus YDL185W, strain tfp1, stronger effect = lower value 0.986 | S. cerevisiae deletion strains, locus YDL192W, strain arf1, stronger effect = lower value 0.993 | S. cerevisiae deletion strains, locus YDR101C, strain arx1, stronger effect = lower value 0.998 | S. cerevisiae deletion strains, locus YDR150W, strain NUM1, stronger effect = lower value 1 | S. cerevisiae deletion strains, locus YDR162C, strain NBP2, stronger effect = lower value 1.02 | S. cerevisiae deletion strains, locus YDR318W, strain mcm21, stronger effect = lower value 0.984 | S. cerevisiae deletion strains, locus YDR388W, stronger effect = lower value 0.994 | S. cerevisiae deletion strains, locus YDR502C, strain sam2, stronger effect = lower value 0.988 | S. cerevisiae deletion strains, locus YEL061C, strain CIN8, stronger effect = lower value 0.989 | S. cerevisiae deletion strains, locus YER110C, stronger effect = lower value 0.986 | S. cerevisiae deletion strains, locus YER155C, strain BEM2, stronger effect = lower value 1 | S. cerevisiae deletion strains, locus YER167W, strain BCK2, stronger effect = lower value 0.988 | S. cerevisiae deletion strains, locus YGL078C, strain dbp3, stronger effect = lower value 0.995 | S. cerevisiae deletion strains, locus YGL086W, strain mad1, stronger effect = lower value 0.979 | S. cerevisiae deletion strains, locus YGL248W, strain PDE1, stronger effect = lower value 0.979 | S. cerevisiae deletion strains, locus YGR078C, strain PAC10, stronger effect = lower value 1.02 | S. cerevisiae deletion strains, locus YGR135W, strain pre9, stronger effect = lower value 0.992 | S. cerevisiae deletion strains, locus YGR229C, strain SMI1, stronger effect = lower value 1 | S. cerevisiae deletion strains, locus YGR252W, strain gcn5, stronger effect = lower value 0.989 | S. cerevisiae deletion strains, locus YHR030C, strain SLT2, stronger effect = lower value 0.963 | S. cerevisiae deletion strains, locus YHR079C, strain IRE1 (second series), stronger effect = lower value 0.987 | S. cerevisiae deletion strains, locus YHR094C, strain hxt1, stronger effect = lower value 0.996 | S. cerevisiae deletion strains, locus YHR129C, strain ARP1, stronger effect = lower value 0.994 | S. cerevisiae deletion strains, locus YHR200W, strain rpn10, stronger effect = lower value 0.988 | S. cerevisiae deletion strains, locus YIL066C, strain RNR3, stronger effect = lower value 0.985 | S. cerevisiae deletion strains, locus YIL073C, strain SPO22, stronger effect = lower value 0.995 | S. cerevisiae deletion strains, locus YIL125W, strain kgd1, stronger effect = lower value 0.993 | S. cerevisiae deletion strains, locus YIR030C, strain dcg1, stronger effect = lower value 0.988 | S. cerevisiae deletion strains, locus YJL095W, strain BCK1, stronger effect = lower value 1.01 | S. cerevisiae deletion strains, locus YJL134W, strain LCB3, stronger effect = lower value 0.987 | S. cerevisiae deletion strains, locus YJL168C, strain set2, stronger effect = lower value 0.992 | S. cerevisiae deletion strains, locus YJL187C, strain SWE1 (second series), stronger effect = lower value 0.985 | S. cerevisiae deletion strains, locus YJR043C, strain POL32, stronger effect = lower value 1 | S. cerevisiae deletion strains, locus YJR075W, strain HOC1, stronger effect = lower value 0.998 | S. cerevisiae deletion strains, locus YKL009W, strain mrt4, stronger effect = lower value 1.01 | S. cerevisiae deletion strains, locus YKL068W, stronger effect = lower value 0.991 | S. cerevisiae deletion strains, locus YKL085W, strain MDH1 (second series), stronger effect = lower value 0.989 | S. cerevisiae deletion strains, locus YKL085W, strain MDH1, stronger effect = lower value 0.989 | S. cerevisiae deletion strains, locus YKL190W, strain CNB1, stronger effect = lower value 0.997 | S. cerevisiae deletion strains, locus YKR001C, strain vps1, stronger effect = lower value 0.983 | S. cerevisiae deletion strains, locus YLR039C, strain RIC1, stronger effect = lower value 1.01 | S. cerevisiae deletion strains, locus YLR058C, strain SHM2, stronger effect = lower value 0.986 | S. cerevisiae deletion strains, locus YLR102C, strain apc9, stronger effect = lower value 0.996 | S. cerevisiae deletion strains, locus YLR262C, strain YPT6, stronger effect = lower value 1.02 | S. cerevisiae deletion strains, locus YLR268W, strain sec22, stronger effect = lower value 0.995 | S. cerevisiae deletion strains, locus YLR330W, strain CHS5, stronger effect = lower value 0.988 | S. cerevisiae deletion strains, locus YLR342W, strain FKS1 (second series), stronger effect = lower value 0.965 | S. cerevisiae deletion strains, locus YLR371W, strain rom2, stronger effect = lower value 0.987 | S. cerevisiae deletion strains, locus YLR418C, strain cdc73, stronger effect = lower value 1 | S. cerevisiae deletion strains, locus YML016C, strain PPZ1, stronger effect = lower value 0.999 | S. cerevisiae deletion strains, locus YML032C, strain rad52, stronger effect = lower value 0.98 | S. cerevisiae deletion strains, locus YML124C, strain tub3, stronger effect = lower value 0.985 | S. cerevisiae deletion strains, locus YMR078C, strain ctf18, stronger effect = lower value 0.981 | S. cerevisiae deletion strains, locus YMR223W, strain ubp8, stronger effect = lower value 0.993 | S. cerevisiae deletion strains, locus YMR263W, strain SAP30, stronger effect = lower value 1 | S. cerevisiae deletion strains, locus YMR307W, strain GAS1, stronger effect = lower value 1.03 | S. cerevisiae deletion strains, locus YNL067W, strain RPL9B, stronger effect = lower value 1.01 | S. cerevisiae deletion strains, locus YNL128W, strain TEP1, stronger effect = lower value 0.989 | S. cerevisiae deletion strains, locus YNL153C, strain GIM3, stronger effect = lower value 1 | S. cerevisiae deletion strains, locus YNL233W, strain BNI4, stronger effect = lower value 1 | S. cerevisiae deletion strains, locus YNL250W, strain rad50, stronger effect = lower value 0.987 | S. cerevisiae deletion strains, locus YNL271C, strain bni1, stronger effect = lower value 0.992 | S. cerevisiae deletion strains, locus YNL298W, strain CLA4, stronger effect = lower value 0.989 | S. cerevisiae deletion strains, locus YNL307C, strain MCK1, stronger effect = lower value 0.992 | S. cerevisiae deletion strains, locus YNL322C, strain KRE1, stronger effect = lower value 0.992 | S. cerevisiae deletion strains, locus YNR052C, strain pop2, stronger effect = lower value 0.975 | S. cerevisiae deletion strains, locus YOL006C, strain TOP1, stronger effect = lower value 1.03 | S. cerevisiae deletion strains, locus YOL012C, strain htz1 0.909 | S. cerevisiae deletion strains, locus YOL147C, strain pex11, stronger effect = lower value 0.991 | S. cerevisiae deletion strains, locus YOR061W, strain CKA2, stronger effect = lower value 0.992 | S. cerevisiae deletion strains, locus YOR069W, strain VPS5, stronger effect = lower value 0.97 | S. cerevisiae deletion strains, locus YOR136W, strain idh2, stronger effect = lower value 0.992 | S. cerevisiae deletion strains, locus YOR144C, strain elg1, stronger effect = lower value 0.994 | S. cerevisiae deletion strains, locus YOR184W, strain ser1, stronger effect = lower value 0.998 | S. cerevisiae deletion strains, locus YOR316C, strain cot1, stronger effect = lower value 0.989 | S. cerevisiae deletion strains, locus YPL055C, strain LGE1, stronger effect = lower value 1.03 | S. cerevisiae deletion strains, locus YPL241C, strain CIN2, stronger effect = lower value 0.997 | S. cerevisiae deletion strains, locus YPR119W, strain clb2, stronger effect = lower value 0.987 | S. cerevisiae deletion strains, locus YPR141C, strain kar3, stronger effect = lower value 0.988 | S. cerevisiae deletion strains, locus YPR163C, strain tif3, stronger effect = lower value 0.982 | S. cerevisiae deletion strains, locus YPR167C, strain met16, stronger effect = lower value 0.996 | S. cerevisiae deletion strains, strain wtn01, stronger effect = lower value 0.983 | S. cerevisiae strains, strain wild type, stronger effect = lower value 0.989

From PubChem BioAssay AID1159580 (chemical genetic matrix, 2015)
